Sfp PPTase inh – qHTS Assay for Inhibitors of Bacillus subtilis Sfp phosphopantetheinyl transferase (PPTase). 4'-phosphopantetheinyl transferase ffp (Bacillus subtilis), Q9F4F7. Biochemical Sfp PPTase activity, qHTS. Potency, µM, for inactives: largest response in the series, negative = inhibition, usual class: inhibitors. 310,000 tested, 3.5% active. AID 1490, 2009;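 note: the enzyme is Sfp with the accession as filed and its product quenches rhodamine fluorescence; 0% = enzyme reaction without inhibitor and -100% = no enzyme wells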
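After 15 min at room temperature with compound, 15 nM Sfp received 5 uM rhodamine-CoA plus 12.5 uM BHQ-2-ybbR (50 mM Hepes pH 7.6, 10 mM MgCl2). Rate came from the fluorescence difference over 30 min, ex 525/em 598 nm.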
BAZ2B inh – qHTS Assay for Inhibitors of BAZ2B; AID 504333, 2011; AlphaScreen BAZ2B-H3K14Ac peptide displacement; 360,000 tested, 4.4% active; Potency, µM (top dose mostly 114 µM), inactives show at the top dose activity change, negative = inhibition, actives largely listed as inhibitors; Bromodomain adjacent to zinc finger domain protein 2B (Homo sapiens), Q9UIF8; note: % is set by controls: 0 for no effect and ±100 for the full control effect; nearly all actives have a fitted effect of over 60% in size
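In this displacement format the biotinylated H3(5-23) peptide acetylated at Lys14 serves as ligand at 50 nM, with BAZ2B at 50 nM in PBS pH 7.4 containing 0.01% Tween-20. Donor and acceptor beads are 10 ug/mL final.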
HP1b binding inh – HTS for Inhibitors of HP1-beta Chromodomain Interactions with Methylated Histone Tails; AlphaScreen HP1-beta / biotin-H3K9me3 peptide binding; Potency, µM (titrated, usually from 114 µM), without a hit: at the highest dose activity change, negative = inhibition, usual class: inhibitors; 390,000 tested, 0.56% active; AID 540317, 2011; note: nearly all actives have a fitted effect of over 70% in size
Target sequence (P83916 whole entry, looked up): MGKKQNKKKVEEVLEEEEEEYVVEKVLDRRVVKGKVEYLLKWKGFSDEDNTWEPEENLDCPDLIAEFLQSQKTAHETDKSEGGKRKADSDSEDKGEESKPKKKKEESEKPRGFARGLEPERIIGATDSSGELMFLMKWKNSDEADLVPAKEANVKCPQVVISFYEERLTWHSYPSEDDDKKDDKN
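AlphaScreen: HP1-beta (50 nM) preformed 30 min with biotin-H3(1-18)K9me3 peptide (50 nM) in PBS pH 7.4, 0.01% Tween-20. Compound added for 30 min at RT, then streptavidin donor/nickel chelate acceptor beads (10 ug/mL) for 30 min.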
L3MBTL1 block – qHTS Assay for the Inhibitors of L3MBTL1. AlphaScreen L3MBTL1–H3K9me1 peptide binding. Potency, µM (series often up to 57.1 µM), inactives show at the top dose activity, negative = inhibition, hits mostly inhibitors. AID 485360, 2010. Lethal(3)malignant brain tumor-like protein 1 (Homo sapiens), Q9Y468. 230,000 tested, 0.66% active; note: % is set by controls: 0 for no effect and ±100 for the full control effect; nearly all actives have a fitted effect of over 60% in size
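Read-out is AlphaScreen signal from streptavidin donor and nickel chelate acceptor beads (10 ug/mL final each) bridging L3MBTL1 (50 nM) and biotinylated K9-monomethylated H3(1-15) peptide (75 nM), after 30 min compound exposure at room temperature.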
G9a block – qHTS Assay for Inhibitors of Histone Lysine Methyltransferase G9a. G9a H3K9 monomethylation, AlphaScreen, 2 h. Potency, µM (top dose mostly 102 µM), without a hit: at the highest dose activity, negative = inhibition, usual class: inhibitors. Histone-lysine N-methyltransferase EHMT2 (Homo sapiens), Q96KQ7. 350,000 tested, 8.8% active; note: % is set by controls: 0 for no effect and ±100 for the full control effect; nearly all actives have a fitted effect of over 75% in size
Target sequence (Q96KQ7 913-1193 limits assumed): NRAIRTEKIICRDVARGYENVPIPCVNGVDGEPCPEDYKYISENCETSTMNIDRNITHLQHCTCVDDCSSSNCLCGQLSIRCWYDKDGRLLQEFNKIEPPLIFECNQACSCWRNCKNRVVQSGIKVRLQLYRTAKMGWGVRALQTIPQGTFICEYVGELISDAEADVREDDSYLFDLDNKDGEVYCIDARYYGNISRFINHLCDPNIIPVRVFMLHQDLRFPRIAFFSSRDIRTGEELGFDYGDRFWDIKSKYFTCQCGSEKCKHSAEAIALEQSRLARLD
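G9a (20 nM) preincubated 15 min RT with compounds, then 500 nM biotinylated H3K9 peptide and 20 uM SAM added; 2 h RT reaction. Monomethyl-H3K9 product detected by AlphaScreen with anti-H3K9me1 antibody, streptavidin donor and anti-rabbit IgG acceptor beads.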
JMJD2A Tudor inh – qHTS Assay for Inhibitors of JMJD2A-Tudor Domain; AID 504339, 2011; Potency, µM (doses to about 114 µM), without a hit: at the highest dose activity change, negative = inhibition, hits mostly inhibitors; Lysine-specific demethylase 4A (Homo sapiens), O75164; AlphaScreen JMJD2A-Tudor / H3K4me3 peptide binding; 390,000 tested, 4.4% active; note: % is set by controls: 0 for no effect and ±100 for the full control effect; nearly all actives have a fitted effect of over 50% in size
* hit, by the source's call; ? = inconclusive; . = no result shown; [ ] = remark or other dose. Shown are actives, neighbours in structure and some others; about 12% of the full set was active somewhere. Calls come from the whole dose curve; as a rule, active = well fitted curve in the direction sought with a large enough effect; inconclusive = small, poorly fitted or top-dose-only effect, or another doubt; inactive = no such curve, though single readings can be large; an effect the other way counts as inactive or inconclusive. Potency is the fitted concentration of half-maximal effect.

SMILES	Sfp PPTase inh	BAZ2B inh	HP1b binding inh	L3MBTL1 block	G9a block	JMJD2A Tudor inh
COC(=O)CCCC1=CC2=C(c3ccccc3)C(=O)C(C)(OC(=O)C3CCCC3)C(=O)C2=CN1CCCOC(C)C (stereo not given)	-17.4%	.	.	.	.	.
O=C(O)c1ccc(CSc2nnc(-c3ccccc3)n2-c2ccccc2)cc1	8.2%	-16.4%	-0.1%	-0.9%	6.7%	-14.8%
CCN(CC)Cc1cc(O)c(CN(CC)CC)cc1O	10µM*	17.8µM*	1.41µM*	3.16µM*	1.26µM*	0.794µM*
O=C(NC1CC(=O)N(c2ccccc2)C1)N1CCN(C(=O)c2ccco2)CC1 (stereo not given)	.	-13.2%	24.5%	-6.1%	-10.1%[0.501 µM]	-2.8%
CCOC(=O)c1c(NC(=O)C2C3C=CC(C3)C2C(=O)O)sc2c1CC(C)CC2 (stereo not given)	24.9%	-27.2%	48.6%	-3.9%	?	-27.1%
Cc1cccc(N2C(S)=C(C#N)C(=O)NC2c2ccco2)c1 (stereo not given)	-7.1%	-7.9%	12.0%	11.3%	.	-16.3%
O=C(CSc1nc2ccccc2c(=O)n1Cc1ccco1)N1CCN(c2ccccc2)CC1	?	?	?	-4.1%	14.1µM*	-4.4%
Cc1ccc(NC(=O)C2CCN(c3ncnc4sc(C)c(C)c34)CC2)cc1S(=O)(=O)N(C)C	.	-0.9%	6.6%	-2.1%	14.1µM*	-13.8%
C[C@@H]1[C@H](C)CC[C@@]2(C(=O)O[C@H]3O[C@@H](CO[C@H]4O[C@@H](CO)[C@@H](O[C@H]5O[C@@H](C)[C@@H](O)[C@@H](O)[C@@H]5O)[C@@H](O)[C@@H]4O)[C@@H](O)[C@@H](O)[C@@H]3O)CC[C@]3(C)C(=CC[C@H]4[C@@]5(C)C[C@@H](O)[C@@H](O)[C@](C)(CO)[C@@H]5CC[C@@]43C)[C@@H]12	5.1%	.	.	.	19.8%[21.5 µM]	.
COc1ccc(N(C(=O)/C=C\C(=O)Nc2ccc(C)cc2)C(C(=O)NCc2ccco2)c2ccc(C)cc2)cc1 (stereo not given)	.	-19.7%	7.8%	.	14.1µM*	?
COc1cc(NC(=O)c2ccc(F)cc2)c(OC)cc1NC(=O)CN1CCOCC1	23.5%	-24.2%	6.7%	-11.3%	20.0%[12.7 µM]	-20.5%
Fc1ccc(CNCc2ccccc2Cl)cc1	-20.8%	.	?	12.1%	2.82µM*	20µM*
NC(=O)CC(NC(=O)c1ccccc1)c1ccc(NC2CCC2)c([N+](=O)[O-])c1 (stereo not given)	-3.2%	-15.2%	1.8%	.	?	-24.8%
Cc1ccc(C)n1-c1nc(=S)[nH][nH]1	14.1µM*	?	15.8µM*	.	1.26µM*	3.16µM*
CCCCN(CC)C(=O)C1CCCN(c2ncnc3c2nc2n3CCCCC2)C1 (stereo not given)	.	2.1%	9.6%	.	4.7%[59 µM]	-12.9%
Cn1cccc1CC(=O)NNC(=S)Nc1ccc(Cl)cc1Cl	0.5%	?	18.9%	-6.6%	44.7µM*	-12.7%
CCN(C(=O)CN1C(=O)CN(C)C1=O)c1cccc2ccccc12	.	.	8.0%	-9.8%	.	-15.2%
CCc1ccc(NC(=O)CSc2ncc(S(=O)(=O)c3cc(C)ccc3C)c(=O)[nH]2)cc1	.	-0.3%	4.5%	.	-21.2%[59 µM]	-22.9%
COc1ccc2sc(-c3ccc(N(C)C)cc3)c(C#Cc3cncn3C)c2c1	.	.	-26.7%	?	.	22.4µM*
O=C1CCc2cc(Cl)c(S(=O)(=O)Nc3ccc(Cl)c(Cl)c3)cc2N1	.	.	.	.	.	-14.2%
Cc1ccc(/C=N/c2sc3c(c2C#N)CCCCC3)o1	50.1µM*	28.2µM*	?	-4.9%	14.1µM*	56.2µM*
CC(C)Oc1ccc(C(=O)Nc2nonc2-c2ccc(OC(C)C)cc2)cc1	.	-0.6%	8.9%	.	-19.0%[59 µM]	-28.0%
CCCN(Cc1nnc(-c2cccs2)o1)C(=O)CN1C(=O)NC2(CCCCC2C)C1=O (stereo not given)	.	-2.0%	20.8%	7.6%	-10.3%[59 µM]	-12.5%
Cc1ccc(CSCC(=O)Nc2ccc(N3CCOCC3)cc2N2CCOCC2)cc1	.	-6.2%	6.8%	5.7%	28.2µM*	-17.9%
Cc1ccc(NC(=O)CN2CCC(NC(=O)c3ccccc3F)CC2)cc1C	-0.5%	-3.8%	16.1%	2.0%	-4.3%[59 µM]	-27.1%
SMILES	Sfp PPTase inh	BAZ2B inh	HP1b binding inh	L3MBTL1 block	G9a block	JMJD2A Tudor inh
COc1cc(CN2CCN(C(=O)CC(C)C)CC2)c([N+](=O)[O-])cc1OC	?	44.7µM*	?	3.3%	17.8µM*	22.4µM*
Cc1ccc(CNC(=O)Nc2cccs2)cc1	17.8µM*	-7.2%	-15.3%	-8.8%	?	-25.4%
COc1ccc(C(=O)NCC(c2cccs2)S(=O)(=O)c2ccc(F)c(C)c2)cc1 (stereo not given)	.	2.0%	10.6%	.	1.3%[59 µM]	-1.9%
COc1ccc(-c2oc3ccc(N4CCOCC4)cc3c2/C=C/c2ccc(OC)c(OC)c2)cc1	-22.8%	?	26.4%	-3.6%	50.1µM*	-31.5%
CCc1nn(CC(=O)Nc2ccc(N(CC)CC)cc2C)c(=O)c2cc3sccc3n12	.	-14.7%	8.5%	.	?	-13.1%
COc1ccc(CCNC(=O)C(NS(=O)(=O)c2ccc3c(c2)CCN3C(C)=O)C(C)C)cc1OC (stereo not given)	14.8%	-19.0%	.	.	39.8µM*	.
Cn1c(=O)[nH]c(=O)c2c1nc(NCCO)n2CC(O)COc1ccccc1 (stereo not given)	.	2.0%	34.9%	.	6.9%[59 µM]	1.6%
COc1ccc(CCN2CC(C(=O)N(C)CC(=O)Nc3ccc(F)c(F)c3F)CC2=O)cc1OC (stereo not given)	.	.	26.9%	.	.	-20.3%
CCN(CC)CCN(C(=O)CCS(=O)(=O)c1ccccc1)c1nc2cc3c(cc2s1)OCO3	-12.4%	-14.3%	45.5%	.	44.7µM*	-23.4%
COc1ccc(NCC(=O)NN=C2CCS(=O)(=O)c3ccc(F)cc32)cc1	.	.	24.8%	-9.9%	.	-2.7%
Cc1cc2nc(/C(C#N)=C\c3ccc(-c4ccccc4C(=O)O)o3)[nH]c2cc1C	-2.5%	?	3.6%	-3.9%	?	-15.9%
O=C(Cc1nnc(-c2cc3ccccc3[nH]2)s1)Nc1cc(C(F)(F)F)ccc1Cl	.	.	.	.	.	-14.4%
Cc1cc(C(=O)CSc2ncccn2)c(C)n1Cc1ccco1	56.2µM*	8.1%	48.0%	-0.6%	44.7µM*	-11.0%
Cc1ccc(C)n1-c1ccc(-c2ccn[nH]2)cc1	16.9%	-24.9%	-2.2%	-5.1%	?	-28.5%
O=P(NCc1ccccc1)(OCc1ccccc1)OCc1ccccc1	.	.	41.7%	.	.	4.9%
Cc1ccc(C(=O)N=c2sccn2C)cc1S(=O)(=O)N1CCOCC1	.	-0.3%	36.7%	4.6%	39.8µM*	-8.3%
COc1ccc(C(=O)NCC(=O)OCC(=O)c2cc(OC)c(OC)c(OC)c2)cc1OC	2.7%	10.6%	31.1%	4.3%	50.1µM*	8.4%
